# Reference: PubChem BioAssay AID624296 (National Center for Advancing Translational Sciences (NCATS), 2012)
# The whole screen tested about 350,000 compounds, of which about 9,900 (2.8%) were called active. About 15% were inconclusive and are not listed. The full list was thinned out, with actives kept by preference. Values without a mark were called inactive. Calls follow the shape of the dose curve; as a rule, active = well fitted activation curve with a large enough effect; inconclusive = small, poorly fitted or top-dose-only effect; inactive = no such curve, though single readings can be large or run the other way.
# Assay: A quantitative high throughput screen for small molecules that induce DNA re-replication in MCF 10a normal breast cells. Also: nearly all actives have a fitted effect of over 50% in size. As to activity, positive = re-replication: % of control where 0% means no effect.
# Settings: MCF 10A DNA re-replication, Hoechst nuclear intensity, 48 h; series mostly up to 46.1 µM; activity, positive = re-replication: at the top concentration
# Potency is read from the fitted curve at half-maximal effect.
SMILES,"activity, positive = re-replication",Potency
Cc1cc(C)cc(NC(=O)CN2C(=O)c3ccccc3C2=O)c1,-6.92%,–
CN(C(=O)c1cccc(NC(=O)Cc2ccc(NC(=O)C3CCCN(C(=O)C4CC4)C3)cc2)c1)C1CC1 (configuration not stated),-45.3%,–
COc1ccc(C2(C#N)CCC(C(=O)O)CC2)cc1OC1CCCC1 (configuration not stated),22.2%,–
Cc1cc(Nc2ccc(Cl)cc2)nc(N2CCOCC2)n1,4.08%,–
OCc1ccc(OCCCOc2cccc3cccnc23)cc1,-8.56%,–
C#CCOCCOCCOCCNc1nc(N2CCN(C(=O)Cn3cc(CCO)nn3)CC2)nc(N2CCN(C(=O)Cn3cc(CCCN=C(N)N)nn3)CC2)n1,3.26%,–
O=C1CC2(CCCC2)C(=O)N1CN1CCN(S(=O)(=O)c2ccc(F)cc2F)CC1,15.1%,–
Cc1nc(-c2ccccc2)sc1C(=O)/C=C/N(C)C,-0.119%,–
Cc1cccc(NC(=O)c2nnn(-c3cccc(C(F)(F)F)c3)c2N)c1,-4.01%,–
CCN(C(=O)COC(=O)Cc1c(F)cccc1Cl)c1c(N)n(Cc2ccccc2)c(=O)[nH]c1=O,-0.793%,–
CCOc1cc(C(=O)N(Cc2ccccc2)c2ccc(C)cc2)ccc1OCC(=O)N1CCOCC1,2.29%,–
Cc1ccc2nc(Nc3ccccc3)cc(C)c2c1,-2.52%,–
O=C(COc1ccc(F)cc1Br)NCC1COc2ccccc2O1 (configuration not stated),4.72%,–
O=C(Cc1ccc(NC(=O)C2CCCN(C(=O)CCc3ccccc3)C2)cc1)Nc1ccc(C(=O)N2CCOCC2)cc1 (configuration not stated),-4.89%,–
O=C(CSc1nc2ccccc2c(=O)n1-c1ccccc1F)N1CCOCC1,-2.83%,–
CCOc1cc(/C=C(\C#N)c2nc(-c3cccs3)c(NC(C)=O)s2)ccc1O,–,5.8 µM (active)
COc1ccc(OC)c(NC(=O)COC(=O)Cc2ccsc2)c1,-0.467%,–
CC(C)Sc1nnc([C@H](Cc2ccccc2)NC(=O)OC(C)(C)C)o1,-5.09%,–
Cc1cc(C)n(-c2ccc(Cl)c(C(=O)O)n2)n1,3.83%,–
CCn1c(=N)c(S(=O)(=O)c2ccc(F)cc2)cc2c(=O)n3ccccc3nc21,–,13 µM (active)
O=C(NCCc1ccccc1)c1c[nH]c2ccc(F)cc2c1=O,-1.92%,–
CCC(CO)Oc1cc(NC(=O)c2cccc(F)c2)c2ncn(C(C)C)c2c1 (configuration not stated),-20.7%,–
CCCC(=O)Nc1ccc(C(=O)N/N=C/c2ccc[nH]2)cc1,–,16.4 µM (active)
CC(C)(C)OC(=O)C[C@H]1C/C=C\C[C@@H](CC(=O)N[C@H](CO)Cc2ccccc2)C(=O)NC[C@@H](c2ccccc2)OC1=O,-0.905%,–
Cc1cc(C(=O)COc2ccccc2Cl)c(C)n1C1CC1,13.9%,–
CC(=O)c1ccc(N2CCN(C(=O)c3ccc(Cl)c(S(=O)(=O)NC4CC4)c3)CC2)c(F)c1,13.4%,–

SMILES,"activity, positive = re-replication",Potency
CCOc1cc(NC(=O)c2ccccc2C(=O)O)c(OCC)cc1NC(=O)c1ccccc1F,3.86%,–
COc1cc(C(=O)N2CCN(S(=O)(=O)c3ccc(C(C)C)cc3)CC2)ccc1OCC(=O)N1CCOCC1,-2.7%,–
COc1ccccc1-c1sc2ccccc2c1C#CC1(O)CCCCC1,–,18.4 µM (active)
COc1cc(OC)cc(-c2c(-c3cccs3)c3cc(-c4ccc(OC)nc4)ccc3n2C)c1,12.8%,–
Cc1cc(C(=O)NC2CC(C)(C)Cc3c2cnn3-c2ccccc2)n[nH]1 (configuration not stated),1.73%,–
N/C(=N\OC(=O)N1c2ccccc2Sc2ccccc21)c1ccc(Br)cc1,–,5.17 µM (active)
CCOc1ccc(C(=O)NCC(=O)N2CCN(c3ccc(C(F)(F)F)cn3)CC2)cc1,-2.51%,–
COC(=O)Cc1csc(Nc2c(C)n(C)n(-c3ccccc3)c2=O)n1,1.03%,–
C=CC[C@@H](CC(=O)N[C@H](CO)Cc1ccccc1)C(=O)N[C@H](C)COC(=O)[C@@H](CC=C)Cc1ccc(F)cc1,17.3%,–
O=C(COC(=O)c1ccccc1)c1ccc2c(c1)OCCO2,4.61%,–
O=C(/C=C/c1ccco1)NC(=S)Nc1ccccc1Br,–,20.6 µM (active)
COc1ccc(OC)c(C(=O)c2ccc(Cl)cc2)c1,-1.75%,–
COc1cc(/C=C2/C(=O)NN(c3cccc(Cl)c3)C2=O)cc(Br)c1O,-2.08%,–
CC(=O)Nc1ccc(-c2cn3cccnc3n2)cc1,11.3%,–
O=C(N/N=C/c1sc(N2CCCCC2)nc1-c1cccs1)c1cccnc1,–,0.461 µM (active)
Cc1cc(NC(=O)c2cc3ccccc3o2)no1,1.92%,–
COc1ccc(-c2csc(NC3OC(=O)c4ccccc43)n2)cc1 (configuration not stated),–,11.6 µM (active)
CCOc1ccccc1/C=N/Nc1nc2ccccc2o1,1.17%,–
COc1ccccc1C(=O)COC(=O)COc1ccc(C#N)cc1,-0.419%,–
O=C(NCc1cccnc1)c1cn(-c2ccccc2)nc1-c1cccs1,-3.9%,–
CCN(C[C@H]1N[C@@](CC)(C(=O)OC)[C@H]2C(=O)N(Cc3ccccc3)C(=O)[C@@H]12)S(=O)(=O)c1ccc(C(F)(F)F)cc1,-4.29%,–
O=C(COC(=O)c1cc[n+]([O-])cc1)Nc1ccc(Cl)c(C(F)(F)F)c1,23.8%,–
Cc1onc(-c2ccccc2Cl)c1C(=O)OCc1nnc(-c2ccccc2)o1,3.73%,–
COc1ccc(OCCNC(=O)c2cc(C3CC3)nc3c2cnn3C(C)C)cc1,-3.44%,–
C=CC(=O)Nc1ccc(Nc2ccnc(Nc3ccc(N4CCN(C)CC4)cc3)n2)cc1,–,20.6 µM (active)
CCCSc1nc(NCc2ccco2)c2c3c(sc2n1)COC(C)(CC)C3 (configuration not stated),–,23.1 µM (active)
